Laboratory results from PubChem BioAssay (Tox21).
Values without a mark were called inactive. Inconclusive results are not listed. Where a call stands in place of a potency, no number is given. The source made the active and inactive calls. Unless noted, the call rests on the fitted dose curve.

What was measured:
[1] = Nuclear factor erythroid 2-related factor 2/antioxidant responsive element (Nrf2/ARE) small molecule agonists: qHTS cell viability counter screen in human keratinocytes (AID 1919968; active means well fitted curve in the direction sought with a large enough effect in the repeat runs; an effect the other way counts as inactive or inconclusive; further: nearly all actives have a fitted effect of over 55% in size; further: potency means the concentration at half of the fitted maximal effect)
Method in brief: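 Stably transfected HaCaT (KeratinoSens), 1,500/well. Test agents in DMSO were applied for 23 h, 37 C/5% CO2. CellTiter-Fluor was incubated 1 h before the fluorescence read.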

[2] = Nuclear factor erythroid 2-related factor 2/antioxidant responsive element (Nrf2/ARE) small molecule agonists: luciferase reporter gene qHTS assay in human keratinocytes (AID 1919969); further: nearly all actives have a fitted effect of over 35% in size; further: potency means the concentration at half of the fitted maximal effect
[3] = target: Gonadotropin-releasing hormone receptor (Homo sapiens) (UniProt P30968); experiment: Human gonadotropin-releasing hormone receptor (GnRHR) small molecule agonists, calcium flux assay in GnRHR-HEK293 cells (AID 1920063); further: nearly all actives have a fitted effect of over 35% in size
Method in brief: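 Stable human GnRHR HEK293 line. 18 h plating, then calcium dye for 1 h at 37 C. Agonist-mode compound addition from DMSO stocks; fluorescence monitored 3 min.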

[4] = target: KiSS-1 receptor (Homo sapiens) (UniProt Q969F8); experiment: Human kisspeptin (KISS1R) small molecule agonists, calcium flux assay in KISS1R-HEK293 cells (AID 1920064; active means well fitted curve in the direction sought with a large enough effect in the repeat runs; an effect the other way counts as inactive or inconclusive)
Method in brief: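 After overnight (18 h) culture at 37 C/5% CO2, human KISS1R-HEK293 cells received calcium dye for 1 h, then test compound; emission at 540 nm (excitation 480 nm) was tracked for 3 min.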

[5] = G protein-coupled receptor (GPCR) small molecule agonists, calcium flux assay: HEK293 wild type cell line counter screen (AID 1920065)
Method in brief: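 Following 18 h incubation at 37 C/5% CO2, plates got calcium dye for 1 h; compounds, ATP or DMSO were then pinned in and fluorescence followed kinetically (480/540 nm).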

[6] = p53 small molecule agonists, cell-based qHTS assay with rat liver microsomes (AID 1963578)
Method in brief: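 Agonist mode in p53RE-bla reporter cells, with compounds co-incubated 16 h at 37 C alongside 0.5 mg/mL rat liver microsomes and 0.5 mg/mL NADPH (final), followed by a 2 h LiveBLAzer detection step.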

[7] = p53 small molecule agonists, cell-based qHTS assay with human liver microsomes: qHTS cell viability counter screen (AID 1963579); further: nearly all actives have a fitted effect of over 45% in size; further: potency means the concentration at half of the fitted maximal effect
Method in brief: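 Metabolically activated exposure: compounds, human liver microsomes and NADPH (0.5 mg/mL final apiece) were added to p53RE-bla cells seeded 5 h earlier, left 16 h at 37 C, and then assessed for viability by CellTiter-Glo luminescence.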

[8] = p53 small molecule agonists, cell-based qHTS assay with rat liver microsomes: qHTS cell viability counter screen (AID 1963580); further: nearly all actives have a fitted effect of over 45% in size; further: potency means the concentration at half of the fitted maximal effect
Method in brief: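 Cytotoxicity counter screen: intracellular ATP read by CellTiter-Glo luminescence in the p53 reporter wells. HCT-116 p53RE-bla cells were treated for 16 h at 37 C alongside rat liver microsomes and NADPH, each 0.5 mg/mL final.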

[9] = p53 small molecule agonists, cell-based qHTS assay: qHTS cell viability counter screen (AID 1963581); further: nearly all actives have a fitted effect of over 45% in size; further: potency means the concentration at half of the fitted maximal effect
Method in brief: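 qHTS counter screen: 16 h compound exposure at 37 C of p53RE-bla HCT-116 cells (4,000 per well, seeded 5 h prior), cell viability by ATP luminescence.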

[10] = p53 small molecule agonists, cell-based qHTS assay (AID 1963582; active means well fitted activation curve with a large enough effect in the signal ratio in the repeat runs, not every such curve was filed as active; the % refers to the signal ratio)
Method in brief: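 Measured: fluorescence from cleaved LiveBLAzer substrate. System: p53RE-bla cells, 16 h compound treatment at 37 C, 2 h substrate step at room temperature.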

[11] = target: 5-hydroxytryptamine receptor 2A (Homo sapiens) (UniProt P28223); experiment: 5-hydroxytryptamine receptor 2A (HTR2A) small molecule antagonists, cell-based qHTS assay (AID 1963586); further: nearly all actives have a fitted effect of over 45% in size
Method in brief: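 CHO cells stably expressing human HTR2A were plated for 18 h at 37 C, then loaded with calcium dye for 1 h. Compounds were preincubated 5 min at room temperature before DOI (4 nM solution) was added. Kinetic fluorescence was read for 3 min.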

[12] = target: Muscarinic acetylcholine receptor M1 (Homo sapiens) (UniProt P11229); experiment: Cholinergic receptor muscarinic 1 (CHRM1) small molecule antagonists, cell-based qHTS assay (AID 1963588); further: nearly all actives have a fitted effect of over 40% in size
Method in brief: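 Compounds were tested at 15 concentrations in three independent runs. Dye-loaded CHRM1-CHO cells were exposed 5 min at room temperature before stimulation by acetylcholine added at 50nM. Intracellular calcium was read kinetically on FDSS for 3 min.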

[13] = target: Muscarinic acetylcholine receptor M1 (Homo sapiens) (UniProt P11229); experiment: Cholinergic receptor muscarinic 1 (CHRM1) small molecule agonists, cell-based qHTS assay (AID 1963589); further: nearly all actives have a fitted effect of over 35% in size
Method in brief: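 Kinetic fluorescence (1 s intervals) of calcium-sensitive dye in human M1 CHO cells after compound addition; cells pre-incubated 18 h at 37 C/5% CO2 and dye-loaded 1 h.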

[14] = target: Beta-2 adrenergic receptor (Homo sapiens) (UniProt P07550); experiment: Adrenergic beta2 receptor (ADRB2) small molecule antagonists, cell-based qHTS assay (AID 1963592); further: series mostly up to about 92 µM; nearly all actives have a fitted effect of over 50% in size
Method in brief: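 Assay format: CHO-ADRB2 cells, 18-20hr seeding at 37C/5% CO2, then compound plus 1nM isoproterenol agonist mix for 0.5hr RT. Homogeneous time-resolved fluorescence cAMP detection after 1hr, expressed as 665/615 nm ratio.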

[15] = target: D(2) dopamine receptor (Homo sapiens) (UniProt P14416); experiment: Dopamine D2 receptor (DRD2) small molecule agonists, cell-based qHTS assay (AID 1963594); further: nearly all actives have a fitted effect of over 35% in size
Method in brief: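 cAMP accumulation in DRD2-HEK293 cells measured by HTRF after 1 h detection; compounds added 10 min before NKH477 (200nM […]) forskolin-analogue stimulation, 30 min at room temperature, with Ro20-1724 present at 0.1 mM final.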

[16] = target: D(2) dopamine receptor (Homo sapiens) (UniProt P14416); experiment: Dopamine D2 receptor (DRD2) small molecule antagonists, cell-based qHTS assay (AID 1963595; active means well fitted inhibition curve with a large enough effect in the signal ratio in the repeat runs, with a control signal flat; the % refers to the signal ratio; further: potency means the concentration at half of the fitted maximal effect)
Method in brief: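 Readout: HTRF cAMP, cAMP-d2 competing with cellular cAMP for anti-cAMP cryptate, read after 1 h. Cells: DRD2-HEK293. Conditions: 0.1 mM Ro20-1724, 12 nM quinpirole, 200 nM NKH477, 30 min RT.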

[17] = target: 5-hydroxytryptamine receptor 2A (Homo sapiens) (UniProt P28223); experiment: 5-hydroxytryptamine receptor 2A (HTR2A) small molecule agonists, cell-based qHTS assay (AID 1963587); further: nearly all actives have a fitted effect of over 30% in size
Method in brief: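 Kinetic calcium-flux fluorescence (2 min, 1 sec intervals) after compound addition in agonist mode. HTR2A-CHO cells were cultured 18 h, then dye-loaded 1 h at 37 C.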

[18] = cAMP Responsive Elements (CRE) small molecule agonists, cell-based qHTS assay (AID 1963590)
Method in brief: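 Test agents in DMSO were incubated 3 h at 37 C/5% CO2 with CRE-bla HEK 293T cells seeded 18 h earlier; LiveBLAzer B/G FRET substrate was added and read after 2 h at room temperature.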

[19] = cAMP Responsive Elements (CRE) small molecule antagonists, cell-based qHTS assay (AID 1963591; active means well fitted inhibition curve with a large enough effect in the signal ratio in the repeat runs, not every such curve was filed as active; the % refers to the signal ratio)
Method in brief: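 Reporter line CRE-bla HEK 293T in dialyzed-FBS DMEM; cells preincubated 18 h, treated 3 h with compound plus NKH477 (0.25 uM final); LiveBLAzer FRET, 2 h RT.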

Sequence of Beta-2 adrenergic receptor (Homo sapiens) (P07550 whole entry, looked up): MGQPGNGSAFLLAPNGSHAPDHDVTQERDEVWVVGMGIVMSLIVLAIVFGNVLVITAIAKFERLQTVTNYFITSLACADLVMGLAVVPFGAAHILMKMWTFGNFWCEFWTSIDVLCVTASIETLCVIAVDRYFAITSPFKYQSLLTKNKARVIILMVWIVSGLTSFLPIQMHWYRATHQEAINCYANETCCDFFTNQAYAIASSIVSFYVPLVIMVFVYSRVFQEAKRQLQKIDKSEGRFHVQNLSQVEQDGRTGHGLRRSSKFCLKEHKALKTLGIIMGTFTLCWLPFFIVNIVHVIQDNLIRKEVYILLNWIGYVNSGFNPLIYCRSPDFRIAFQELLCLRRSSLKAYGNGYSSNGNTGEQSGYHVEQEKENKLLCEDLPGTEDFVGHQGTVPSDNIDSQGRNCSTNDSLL
Sequence of KiSS-1 receptor (Homo sapiens) (Q969F8 whole entry, looked up): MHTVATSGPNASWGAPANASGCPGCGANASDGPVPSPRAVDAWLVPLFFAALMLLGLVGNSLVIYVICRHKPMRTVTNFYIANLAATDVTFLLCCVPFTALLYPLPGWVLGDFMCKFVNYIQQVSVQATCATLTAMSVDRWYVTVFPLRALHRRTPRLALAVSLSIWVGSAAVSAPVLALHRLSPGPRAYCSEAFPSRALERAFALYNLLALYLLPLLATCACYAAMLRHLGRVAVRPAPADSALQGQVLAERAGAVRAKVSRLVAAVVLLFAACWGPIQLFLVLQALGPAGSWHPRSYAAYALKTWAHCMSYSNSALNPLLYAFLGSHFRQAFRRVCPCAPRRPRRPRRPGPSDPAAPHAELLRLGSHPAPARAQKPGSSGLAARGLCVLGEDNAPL
Sequence of Gonadotropin-releasing hormone receptor (Homo sapiens) (P30968 whole entry, looked up): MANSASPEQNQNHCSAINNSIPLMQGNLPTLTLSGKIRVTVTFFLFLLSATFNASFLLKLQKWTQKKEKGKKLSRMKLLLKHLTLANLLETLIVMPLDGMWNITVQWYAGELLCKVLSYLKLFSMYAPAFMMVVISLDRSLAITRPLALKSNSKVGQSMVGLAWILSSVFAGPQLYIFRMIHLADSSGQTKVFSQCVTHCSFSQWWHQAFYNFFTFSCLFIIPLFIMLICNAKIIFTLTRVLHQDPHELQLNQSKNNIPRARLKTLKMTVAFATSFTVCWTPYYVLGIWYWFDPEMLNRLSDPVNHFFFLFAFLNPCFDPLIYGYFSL
Sequence of 5-hydroxytryptamine receptor 2A (Homo sapiens) (P28223 whole entry, looked up): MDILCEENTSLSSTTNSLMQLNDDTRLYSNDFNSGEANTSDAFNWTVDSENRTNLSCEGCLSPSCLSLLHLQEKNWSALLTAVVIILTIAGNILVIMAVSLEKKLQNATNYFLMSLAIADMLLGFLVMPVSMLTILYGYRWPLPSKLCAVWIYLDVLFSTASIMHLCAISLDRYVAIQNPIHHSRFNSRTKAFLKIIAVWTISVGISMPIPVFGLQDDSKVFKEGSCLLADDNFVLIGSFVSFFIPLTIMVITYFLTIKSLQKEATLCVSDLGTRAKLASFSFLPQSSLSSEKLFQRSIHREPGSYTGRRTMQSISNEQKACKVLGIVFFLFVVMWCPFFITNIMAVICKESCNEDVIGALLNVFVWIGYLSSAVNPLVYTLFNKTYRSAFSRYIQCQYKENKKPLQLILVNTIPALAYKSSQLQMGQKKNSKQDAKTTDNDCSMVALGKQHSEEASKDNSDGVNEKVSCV
Sequence of Muscarinic acetylcholine receptor M1 (Homo sapiens) (P11229 whole entry, looked up): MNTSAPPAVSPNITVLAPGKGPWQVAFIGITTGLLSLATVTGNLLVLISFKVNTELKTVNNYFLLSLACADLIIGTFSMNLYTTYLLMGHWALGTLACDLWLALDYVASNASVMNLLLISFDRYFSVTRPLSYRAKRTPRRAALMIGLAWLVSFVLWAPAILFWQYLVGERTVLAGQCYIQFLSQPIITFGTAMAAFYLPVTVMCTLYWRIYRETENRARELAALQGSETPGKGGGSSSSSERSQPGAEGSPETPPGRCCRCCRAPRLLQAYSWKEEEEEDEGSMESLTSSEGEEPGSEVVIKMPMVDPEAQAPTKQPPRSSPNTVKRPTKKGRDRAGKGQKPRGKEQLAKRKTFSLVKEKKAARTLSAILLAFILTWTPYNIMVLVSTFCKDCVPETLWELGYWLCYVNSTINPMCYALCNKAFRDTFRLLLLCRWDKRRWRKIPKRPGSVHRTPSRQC
Sequence of D(2) dopamine receptor (Homo sapiens) (P14416 whole entry, looked up): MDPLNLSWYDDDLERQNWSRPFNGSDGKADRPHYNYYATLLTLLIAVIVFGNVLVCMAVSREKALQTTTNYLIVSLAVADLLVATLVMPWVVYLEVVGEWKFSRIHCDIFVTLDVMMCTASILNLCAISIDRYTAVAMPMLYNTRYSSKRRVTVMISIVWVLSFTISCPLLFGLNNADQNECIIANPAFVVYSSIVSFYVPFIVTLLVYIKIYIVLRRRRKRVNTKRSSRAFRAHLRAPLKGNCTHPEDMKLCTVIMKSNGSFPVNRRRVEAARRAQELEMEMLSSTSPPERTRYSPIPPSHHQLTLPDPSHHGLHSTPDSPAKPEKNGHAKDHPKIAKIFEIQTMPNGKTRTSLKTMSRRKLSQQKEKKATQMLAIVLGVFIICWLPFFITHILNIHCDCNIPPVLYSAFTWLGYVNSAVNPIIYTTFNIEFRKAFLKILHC

Row | SMILES | Potency [1] | Potency [2] | Potency [3] | outcome [4] | outcome [5] | Potency [6] | Potency [7] | Potency [8] | Potency [9] | Potency [10] | Potency [11] | Potency [12] | Potency [13] | Potency [14] | Potency [15] | Potency [16] | Potency [17] | Potency [18] | Potency [19]
1 | CC(C)(C)c1cc(CCC(=O)NCCCCCCNC(=O)CCc2cc(C(C)(C)C)c(O)c(C(C)(C)C)c2)cc(C(C)(C)C)c1O | inactive | inactive | inactive | inactive | inactive | inactive | inactive | inactive | inactive | inactive | inactive | inactive | inactive | inactive | inactive | inactive |  |  | 
2 | O=C(Cn1ccnc1[N+](=O)[O-])NCCO | inactive | inactive | inactive | inactive | inactive | inactive | inactive | inactive | inactive | inactive |  |  | inactive | inactive | inactive | inactive | inactive | inactive | inactive
3 | CC(=O)CCCCn1c(=O)c2c(ncn2C)n(C)c1=O | inactive | inactive | inactive | inactive | inactive | inactive | inactive | inactive | inactive | inactive |  |  |  | inactive | inactive | inactive |  | inactive | inactive
4 | CCOC(=O)N1CCC(Nc2ccc(Cl)cc2N)CC1 | inactive | inactive | inactive | inactive | inactive | inactive | inactive | inactive | inactive | inactive | inactive | inactive | inactive | inactive | inactive | inactive |  |  | 
5 | CNC(=O)CN(CCN(CCN(CC(=O)[O-])CC(=O)NC)CC(=O)[O-])CC(=O)[O-].O.[Gd+3] | inactive | inactive | inactive | inactive | inactive | inactive | inactive | inactive | inactive | inactive |  |  | inactive | inactive |  | inactive | inactive |  | inactive
6 | CC(C)(C)NSc1nc2ccccc2s1 | inactive | 24.8 µM (active) | inactive | inactive | inactive | inactive | inactive | inactive |  | inactive | inactive | inactive | inactive | inactive | inactive |  | inactive | inactive | inactive
7 | CC(=O)OC1CCC(C(C)(C)C)CC1 (configuration not stated) | inactive | inactive | inactive | inactive | inactive | inactive | inactive | inactive |  | inactive | inactive | inactive | inactive | inactive | inactive | inactive | inactive | inactive | inactive
8 | O=C(O)CCN(C1(C(=O)NO)CCCC1)S(=O)(=O)c1ccc(Oc2ccc(F)cc2)cc1 | inactive | inactive | inactive | inactive | inactive | inactive | inactive | inactive | inactive | inactive | inactive |  |  | inactive | inactive | inactive | inactive | inactive | 
9 | CC(=O)OCC(=O)[C@@]1(O)CCC2C3CCC4=CC(=O)CC[C@]4(C)C3[C@@H](O)C[C@@]21C (some centres not stated) | inactive | inactive | inactive | inactive | inactive | inactive | inactive | inactive | inactive |  | inactive | inactive |  | inactive | inactive | inactive | inactive |  | inactive
10 | CC/C=C\CCCCO | inactive | inactive | inactive | inactive | inactive | inactive | inactive | inactive | inactive | inactive | inactive | inactive | inactive | inactive | inactive | inactive | inactive |  | inactive
11 | COc1ccccc1OCC(O)COC(N)=O (configuration not stated) | inactive | inactive | inactive | inactive | inactive | inactive | inactive | inactive | inactive | inactive |  |  |  | inactive | inactive | inactive |  | inactive | 
12 | O=C(Nc1ccc2c(O)c(N=Nc3ccc(N=Nc4ccc(S(=O)(=O)O)cc4)cc3)c(S(=O)(=O)O)cc2c1)c1ccccc1 | 30.6 µM (active) | inactive | inactive | inactive | inactive | inactive | inactive | inactive | inactive | inactive | inactive | inactive | inactive | inactive | inactive | inactive | inactive |  | 
13 | CC/C=C\CCOC(=O)c1ccccc1 | inactive | inactive | inactive | inactive | inactive | inactive | inactive | inactive | inactive | inactive | inactive | inactive |  | inactive | inactive | inactive | inactive |  | inactive
14 | C=CC(=O)OCC(CO)(COCC(COC(=O)C=C)(COC(=O)C=C)COC(=O)C=C)COC(=O)C=C | 4.28 µM (active) | 2.4 µM (active) | inactive | inactive | inactive | inactive | 3.2 µM (active) | 35.9 µM (active) | 14.3 µM (active) |  | inactive | inactive | inactive |  | inactive | 27 µM (active) | inactive |  | 
15 | O=C(N[C@@H](Cc1ccccc1)[C@@H](O)C(=O)N1C[C@@H](O)[C@@H](O)C1)c1cc2cc(Cl)ccc2[nH]1 | inactive | inactive | inactive | inactive | inactive | inactive | inactive | inactive | inactive | inactive | inactive | inactive | inactive | inactive | inactive |  | inactive |  | inactive
16 | C=C(C)CCO | inactive | inactive | inactive | inactive | inactive | inactive | inactive | inactive | inactive | inactive | inactive | inactive | inactive | inactive | inactive | inactive | inactive | inactive | 
